Screens deposited in PubChem BioAssay by National Center for Advancing Translational Sciences (NCATS).
NS1 function inh: inhibitors of influenza NS1 protein function. Potency, µM (highest dose often 46.1 µM), for inactives: top-dose activity, positive = more growth. 270,000 tested, 0.4% active; calls by dose curve; also: potency is read from the fitted curve at half-maximal effect; actives are rising curves; nearly all actives have a fitted effect of over 50% in size
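Read-out: OD600 growth recovery of NS1-expressing budding yeast. Cells grown overnight at 30C in -URA glucose medium, washed, resuspended and diluted 1:100 in 2% galactose assay medium, pH 6.0. Same strain lacking NS1 served as positive control.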
Pf growth 96h: P. falciparum growth inhibition at 96 hours; Potency, µM (titrated, usually from 28.7 µM), for inactives: top-dose activity change, negative = inhibition, actives largely listed as inhibitors; 320,000 tested, 6.9% active; P. falciparum luciferase reporter growth, 96 h; also: potency is read from the fitted curve at half-maximal effect; % is scaled to controls: 0 for no effect and ±100 for the full control effect
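P. falciparum expressing integrated firefly luciferase, in erythrocytes at 2% hematocrit, 0.05% parasitemia, incubated with compounds 96 h at 37 C, 5% CO2. Growth inhibition read as loss of luminescence; two-generation exposure targets delayed-death apicoplast inhibitors.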
Pf growth 48h: inhibits P. falciparum growth in the first generation, 48 h | AID 504832 | Potency, µM (highest dose often 28.7 µM), for inactives: at the top dose activity change, negative = inhibition, most hits filed as inhibitors | 310,000 tested, 5.9% active | P. falciparum luciferase growth in erythrocytes, 48 h; also: potency is read from the fitted curve at half-maximal effect; % is scaled to controls: 0 for no effect and ±100 for the full control effect
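Parasite viability was followed by luminescence of a genomically integrated firefly luciferase. Cultures held 0.1% parasitemia at 2% hematocrit (final), incubated under 5% CO2 at 37 C.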
Shiga inhibitor: blocks Shiga toxin action in Vero cells; Vero cells, Shiga toxin protein synthesis inhibition reporter; inhibition, % at 38.7 µM; 290,000 tested, 9.2% active; in the data active = inhibition mostly above about 28%, no sharp cut-off; inactive = mostly below about 43%; also: 0% is about no effect
Cycloheximide cs: affects cycloheximide protein synthesis inhibition readout, counter-screen | max response, % | 300,000 tested, 12% active | cell reporter, cycloheximide protein synthesis inhibition counterscreen | AID 2314; in the data active = max response mostly above about 13%, no sharp cut-off; inactive = mostly below about 14%; also: read at 38.3 µM for the half of the compounds with a filed dose; 0% is about no effect
An asterisk follows results filed as active; [ ] = another dose, or the depositor's remark. An excerpt weighted towards active compounds, which were near 21% of everything screened. Unless noted, calls follow the shape of the dose curve; as a rule, active = well fitted inhibition curve with a large enough effect; inconclusive = small, poorly fitted or top-dose-only effect, or another doubt; inactive = no such curve, though single readings can be large or run the other way.

Screening Cc1nonc1CN(C)C(=O)c1ccc(OC2CCN(C(=O)c3cccnc3)CC2)cc1 returned NS1 function inh -2.3%, Pf growth 96h -33.0%, Pf growth 48h 39.2%, Shiga inhibitor -3.9 and Cycloheximide cs -2.9.
Screening CCOC(=O)c1c(NC(=O)C2CCCCC2)sc2c1CCN(C(C)C)C2 returned NS1 function inh -8.1%, Pf growth 96h 13.1µM*, Pf growth 48h -11.4%, Shiga inhibitor 9.6 and Cycloheximide cs -4.9.
Cc1ccccc1NC(=O)CSc1ccncc1 was read as NS1 function inh 0.5%, Pf growth 96h 3.0%, Pf growth 48h 10.2%, Shiga inhibitor 26.0 and Cycloheximide cs 13.9*.
For Cc1cc(N)n2ncc(-c3ccc(Cl)cc3)c2n1 the results were NS1 function inh -14.6%, Pf growth 96h inconclusive, Pf growth 48h 122.2%, Shiga inhibitor 48.6* and Cycloheximide cs 21.9*.
C/C(CC(=O)Nc1ccccn1)=N\NC(=O)C(=O)Nc1cccc(C)c1 was read as NS1 function inh -27.8%, Pf growth 96h inconclusive, Pf growth 48h 72.3%, Shiga inhibitor 15.2 and Cycloheximide cs -0.6.
Screening O=C(COc1cccc(C(F)(F)F)c1)Nc1ccc(S(=O)(=O)N2CCCCC2)cc1 returned Pf growth 96h 9.28µM* and Pf growth 48h inconclusive.
For Cc1ccc(S(=O)(=O)NCc2ccccc2)cc1C(=O)NC1CCC(C)CC1 (configuration not stated) the results were NS1 function inh 9.2%, Pf growth 96h 33.2%, Pf growth 48h -2.1%, Shiga inhibitor 54.6* and Cycloheximide cs 11.9*.
O=C(Cc1ccc(F)cc1)N1CCOCC1 was read as NS1 function inh 0.6%, Pf growth 96h 0.0%, Pf growth 48h 10.2%, Shiga inhibitor -7.7 and Cycloheximide cs 1.6.
For COc1ccc(C)cc1N(C(=O)c1ccccc1)c1nc2ccccc2s1 the results were NS1 function inh 6.9%, Pf growth 96h 13.1µM*, Pf growth 48h 11.7µM*, Shiga inhibitor -1.9 and Cycloheximide cs -0.3.
Screening O=[N+]([O-])c1nn(-c2cccc(Cl)c2)n(O)c1=NCc1cccnc1 returned NS1 function inh -18.0%, Pf growth 96h -16.5%, Pf growth 48h 8.4%, Shiga inhibitor 13.5 and Cycloheximide cs 22.6*.
Screening Cc1cc(C)c(NC(=S)N(CCc2ccncc2)C(C)C)c(C)c1 returned Pf growth 96h -7.2%, Pf growth 48h 10.4µM*, Shiga inhibitor -3.7 and Cycloheximide cs 11.5.
For CCOC(=O)N1CCC(NC(=O)c2cc3c(-c4cccc(OC)c4)nn(C)c3s2)CC1 the results were NS1 function inh 3.4%, Pf growth 48h 9.28µM*, Shiga inhibitor -8.1 and Cycloheximide cs -1.6.
COCCn1c(SCc2cc(=O)n3cc(C)ccc3n2)nc2ccccc2c1=O was read as NS1 function inh 6.5%, Pf growth 96h 42.0%, Pf growth 48h 25.3%, Shiga inhibitor -5.6 and Cycloheximide cs -3.4.
For CC12CCC(C(=O)Nc3ccc(SC(F)F)cc3)(CC1=O)C2(C)C (configuration not stated) the results were NS1 function inh -14.6%, Pf growth 96h 68.1%, Pf growth 48h -7.9%, Shiga inhibitor -8.3 and Cycloheximide cs 0.7.
For COc1cc2c(cc1OC)C1O[C@](CCCCN3C(=O)c4ccccc4C3=O)(C2)Oc2c1c(=O)oc1ccc(F)cc21 the results were NS1 function inh 29.8%, Pf growth 96h -13.9%[5.75 µM], Pf growth 48h inconclusive, Shiga inhibitor inactive and Cycloheximide cs -3.8.
Screening COc1cccc(NS(=O)(=O)c2ccc3[nH]cc(C(=O)NCCc4ccc(C)cc4)c(=O)c3c2)c1 returned Pf growth 96h 11.7µM* and Pf growth 48h inconclusive.
`N#C/C(=C\c1cc2c(cc1Br)OCO2)C(=O)NCC1CCCO1` (configuration not stated) gave NS1 function inh -10.4%, Pf growth 96h 7.3%, Pf growth 48h 16.8%, Shiga inhibitor -13.1 and Cycloheximide cs -1.9.
For O=C(CSc1nc(-c2ccc(Cl)cc2)cs1)Nc1cccc([N+](=O)[O-])c1 the results were NS1 function inh -17.6%, Pf growth 96h inconclusive, Pf growth 48h -13.0%, Shiga inhibitor 53.5* and Cycloheximide cs 38.1*.
Screening Cc1nn2cc(-c3ccc(-c4ccccc4)cc3)nc2s1 returned NS1 function inh -2.2%, Pf growth 96h 383.3%, Pf growth 48h 195.1%, Shiga inhibitor 48.9 and Cycloheximide cs 25.7*.
`COc1ccc2c(c1)/C(=N/OC(=O)c1cccs1)CCC2` gave Pf growth 96h 25.1%, Pf growth 48h 1.6%, Shiga inhibitor 43.1 and Cycloheximide cs 42.3*.
For O=C(NC(=S)Nc1cc([N+](=O)[O-])ccc1O)c1ccc2c(c1)OCO2 the results were NS1 function inh -16.4%, Pf growth 96h -19.9%, Pf growth 48h -9.8%, Shiga inhibitor 82.6* and Cycloheximide cs 42.1*.
For CN1CCN(c2ccc(CNS(=O)(=O)c3ccsc3)cc2)CC1 the results were NS1 function inh 5.3%, Pf growth 96h 39.5%, Pf growth 48h 2.7%, Shiga inhibitor 17.8 and Cycloheximide cs -1.7.
Screening Cc1ccc(-n2ncc3c(NCc4cccnc4)ncnc32)c(C)c1 returned NS1 function inh 23.0%, Pf growth 96h inconclusive, Pf growth 48h inconclusive, Shiga inhibitor 7.8 and Cycloheximide cs 0.4.
`Cc1cc(NC(=O)CSc2nc(-c3ccc(Cl)cc3)cs2)no1` gave NS1 function inh 1.0%, Pf growth 96h inconclusive, Pf growth 48h inconclusive, Shiga inhibitor 21.0 and Cycloheximide cs -3.1.
Screening Cc1cccc(/C=N/NC(=O)c2cc(Br)ccc2OCc2ccccc2)n1 returned NS1 function inh -15.3%, Pf growth 96h -4.9%, Pf growth 48h inconclusive, Shiga inhibitor 20.2 and Cycloheximide cs -5.5.
For COc1ccc(-n2c(SCC(=O)Nc3nccs3)nnc2-c2ccoc2C)cc1 the results were NS1 function inh -1.6%, Pf growth 96h inconclusive, Shiga inhibitor -12.4 and Cycloheximide cs -7.3.
For Cc1cccc(C2C3=C(Nc4[nH]n(-c5ccccc5)c(=O)c42)c2ccccc2C3=O)c1 (configuration not stated) the results were NS1 function inh inconclusive, Pf growth 96h inconclusive, Pf growth 48h inconclusive, Shiga inhibitor -8.3 and Cycloheximide cs -1.7.
COc1ccc(S(=O)(=O)N2CC(O)C[C@H]2C(=O)OCC(=O)N2CCCCCC2)cc1 (some centres not stated) was read as Pf growth 96h 17.8%, Pf growth 48h -12.4%, Shiga inhibitor 27.2 and Cycloheximide cs -2.0.
For S=C(Nc1ccc2nsnc2c1)N1CCCCCC1 the results were NS1 function inh -5.2%, Pf growth 96h 24.6%, Pf growth 48h inconclusive, Shiga inhibitor 34.7 and Cycloheximide cs -6.2.
CC(=O)N=c1c(C#N)cc2c(=O)n3cccc(C)c3nc2n1CCCOC(C)C was read as NS1 function inh 1.6%, Pf growth 96h 10.4µM*, Pf growth 48h inconclusive, Shiga inhibitor -3.9 and Cycloheximide cs 0.8.
COc1ccc(CN2CCNC(=O)C2CC(=O)NC2CC(C)(C)CC(C)(C)C2)cc1OC (configuration not stated) was read as NS1 function inh 20.9%, Pf growth 96h -18.9%, Pf growth 48h inconclusive, Shiga inhibitor -4.9 and Cycloheximide cs -1.7.
`COC(=O)c1ccc(CNC(=O)COC(=O)C2CC3C=CC2C3)cc1` (configuration not stated) gave NS1 function inh -4.1%, Pf growth 96h 47.0%, Pf growth 48h 11.5%, Shiga inhibitor 27.9 and Cycloheximide cs 0.8.
For C/C(=N\Nc1ccc(C(=O)c2c(C)cc3ccccn23)cc1[N+](=O)[O-])c1ccc(O)cc1 the results were NS1 function inh 2.7%, Pf growth 96h inconclusive, Pf growth 48h 9.28µM*, Shiga inhibitor -6.6 and Cycloheximide cs -5.0.
